For some of these results: Results with a measured potency or affinity are listed apart.
Experiments:
Design in all cases: scale not given: direction of the effect not stated beside the values
[1] = biological target: Protein translocase subunit SecA (Escherichia coli (strain K12)) (UniProt P10408); assay: Assay to Identify E. coli SecA ATPase Inhibitors; type: functional; settings: 30 µM
[2] = biological target: T1, Ubiquitin-activating enzyme e1, putative (Leishmania donovani (strain BPK282A1)) (UniProt E9BSI1); assay: Leishmania donovani Ubiquitin Activating Enzyme (LdE1); type: functional; settings: 30 µM
T1 sequence (whole entry): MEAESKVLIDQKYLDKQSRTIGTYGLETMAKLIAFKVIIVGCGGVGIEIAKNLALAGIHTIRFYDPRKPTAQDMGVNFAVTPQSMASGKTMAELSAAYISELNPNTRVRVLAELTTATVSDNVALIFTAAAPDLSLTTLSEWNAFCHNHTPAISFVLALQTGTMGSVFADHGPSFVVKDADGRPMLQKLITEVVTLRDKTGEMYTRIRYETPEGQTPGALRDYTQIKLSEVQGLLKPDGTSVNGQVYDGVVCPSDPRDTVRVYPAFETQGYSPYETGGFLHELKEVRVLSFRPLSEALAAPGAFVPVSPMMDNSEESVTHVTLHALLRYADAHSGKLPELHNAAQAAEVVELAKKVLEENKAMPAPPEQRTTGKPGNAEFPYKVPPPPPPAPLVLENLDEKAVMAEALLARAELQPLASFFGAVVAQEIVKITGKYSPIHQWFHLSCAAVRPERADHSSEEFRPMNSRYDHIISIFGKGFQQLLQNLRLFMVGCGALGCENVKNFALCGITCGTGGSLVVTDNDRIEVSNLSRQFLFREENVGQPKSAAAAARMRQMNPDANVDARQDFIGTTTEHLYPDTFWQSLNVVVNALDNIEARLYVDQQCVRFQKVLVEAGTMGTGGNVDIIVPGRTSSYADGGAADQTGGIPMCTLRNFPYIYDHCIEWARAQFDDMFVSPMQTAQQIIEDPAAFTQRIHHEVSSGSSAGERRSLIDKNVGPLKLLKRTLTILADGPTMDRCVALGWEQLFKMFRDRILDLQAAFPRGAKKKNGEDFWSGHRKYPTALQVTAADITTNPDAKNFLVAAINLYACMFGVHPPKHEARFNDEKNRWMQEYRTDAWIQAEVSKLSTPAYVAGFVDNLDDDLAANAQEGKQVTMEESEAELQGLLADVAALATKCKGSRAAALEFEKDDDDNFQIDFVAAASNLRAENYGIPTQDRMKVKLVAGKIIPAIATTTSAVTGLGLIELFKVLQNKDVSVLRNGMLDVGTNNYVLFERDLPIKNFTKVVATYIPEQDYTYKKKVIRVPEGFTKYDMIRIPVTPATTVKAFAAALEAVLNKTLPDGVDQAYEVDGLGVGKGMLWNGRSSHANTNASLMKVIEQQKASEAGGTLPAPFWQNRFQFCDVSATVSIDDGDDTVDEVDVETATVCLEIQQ

[3] = biological target: AMP-activated protein kinase, AMPK (Homo sapiens) (UniProt P54646+O43741+P54619+Q9UGJ0+Q9Y478+Q13131+Q9UGI9); assay: AMP-dependent Kinase enzyme assay. An in vitro enzyme assay that detects ADP turnover that is directly proportional to AMPK activity. This uses naive AMPK that is activated during the assay with MK-8722; type: functional; settings: 30 µM
[4] = biological target: Sialic acid-binding Ig-like lectin 9 (Homo sapiens) (UniProt Q9Y336); assay: Hs-Siglec9 ALPHAscreen SOP 20170721; settings: 10 µM
[5] = test system: Trypanosoma cruzi; assay: Trypanosoma cruzi phosphomannomutase and mannose-1-phosphate guanylyltransferase assay; type: functional; settings: 10 µM
[6] = biological target: T2, Arginase-2, mitochondrial (Homo sapiens) (UniProt P78540); assay: in vitro enzyme assay to detect the production of urea directly proportional to the activity of Arginase II; type: functional; settings: 33.3 µM; note: in the data most compounds retested in dose-response had high values
T2 sequence (whole entry): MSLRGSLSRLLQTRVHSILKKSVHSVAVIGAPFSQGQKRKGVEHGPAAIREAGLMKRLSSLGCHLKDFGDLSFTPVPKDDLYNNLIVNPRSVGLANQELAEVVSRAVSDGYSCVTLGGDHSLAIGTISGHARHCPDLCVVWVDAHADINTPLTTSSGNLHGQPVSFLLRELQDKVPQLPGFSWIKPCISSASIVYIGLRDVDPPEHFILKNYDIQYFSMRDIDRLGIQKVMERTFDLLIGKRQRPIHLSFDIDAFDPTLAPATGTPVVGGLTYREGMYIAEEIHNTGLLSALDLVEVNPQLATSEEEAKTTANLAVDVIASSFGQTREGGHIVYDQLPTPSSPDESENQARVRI

[7] = biological target: T3, Proteasome subunit beta (Trypanosoma cruzi) (UniProt O96673); assay: Trypanosoma cruzi proteasome chymotrypsin-like activity (TcProtChymo) assay.; note: in the data most compounds retested in dose-response had high values; type: functional; settings: 9.37 µM
T3 sequence (whole entry): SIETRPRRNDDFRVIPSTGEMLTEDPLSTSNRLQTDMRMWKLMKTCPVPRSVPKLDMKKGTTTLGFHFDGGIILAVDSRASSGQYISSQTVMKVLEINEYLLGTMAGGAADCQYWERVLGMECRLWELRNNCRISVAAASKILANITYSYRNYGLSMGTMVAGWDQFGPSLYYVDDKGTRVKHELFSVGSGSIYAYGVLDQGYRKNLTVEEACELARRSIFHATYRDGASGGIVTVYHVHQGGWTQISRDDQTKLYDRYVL

[8] = species on record: Homo sapiens; assay: To identify inhibition of the IFN signalling (Jak-Stat) pathway via expression of an eGFP reporter gene under the control of an IFN-stimulated response element (ISRE) containing MxA promoter.; type: functional; settings: 30 µM
[9] = biological target: T4, Tyrosyl-tRNA synthetase, putative (Trypanosoma cruzi (strain CL Brener)) (UniProt Q4DSP6); assay: Trypanosoma cruzi tyrosyl tRNA synthetase (TcYRS) _High Tyrosine SOP; type: functional; settings: 30 µM; note: in the data most compounds retested in dose-response had high values
T4 sequence (whole entry): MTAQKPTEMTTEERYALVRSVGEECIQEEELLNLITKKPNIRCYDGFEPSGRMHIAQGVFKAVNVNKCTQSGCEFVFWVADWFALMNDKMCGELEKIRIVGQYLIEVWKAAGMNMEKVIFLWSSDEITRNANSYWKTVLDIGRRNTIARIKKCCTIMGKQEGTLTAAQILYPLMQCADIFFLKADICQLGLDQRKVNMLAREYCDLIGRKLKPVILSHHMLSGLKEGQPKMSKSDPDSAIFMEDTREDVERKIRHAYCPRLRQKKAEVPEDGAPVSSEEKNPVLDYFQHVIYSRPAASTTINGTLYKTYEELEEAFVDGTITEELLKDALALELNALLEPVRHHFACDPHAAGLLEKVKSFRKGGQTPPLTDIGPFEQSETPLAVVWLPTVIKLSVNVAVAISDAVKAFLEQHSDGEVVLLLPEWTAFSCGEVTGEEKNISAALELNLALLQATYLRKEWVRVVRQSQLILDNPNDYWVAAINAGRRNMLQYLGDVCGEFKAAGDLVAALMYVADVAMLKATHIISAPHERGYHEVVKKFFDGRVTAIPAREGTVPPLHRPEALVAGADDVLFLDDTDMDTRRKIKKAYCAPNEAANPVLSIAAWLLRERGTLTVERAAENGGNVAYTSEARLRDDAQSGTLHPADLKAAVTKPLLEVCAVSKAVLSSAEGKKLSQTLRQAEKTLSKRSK

[10] = biological target: T4, Tyrosyl-tRNA synthetase, putative (Trypanosoma cruzi (strain CL Brener)); assay: Trypanosoma cruzi tyrosyl tRNA synthetase (TcYRS) SOP; type: functional; settings: 30 µM
[11] = biological target: Chromo domain-containing protein 1 (Saccharomyces cerevisiae (strain ATCC 204508 / S288c) (Baker's yeast)) (UniProt P32657); assay: ScCHD-1 Enzyme Inhibition Assay; type: functional; settings: 30 µM; note: in the data most compounds retested in dose-response had high values
Chromo domain-containing protein 1 (Saccharomyces cerevisiae (strain ATCC 204508 / S288c) (Baker's yeast)), sequence (P32657 whole entry, the tested form may be a part): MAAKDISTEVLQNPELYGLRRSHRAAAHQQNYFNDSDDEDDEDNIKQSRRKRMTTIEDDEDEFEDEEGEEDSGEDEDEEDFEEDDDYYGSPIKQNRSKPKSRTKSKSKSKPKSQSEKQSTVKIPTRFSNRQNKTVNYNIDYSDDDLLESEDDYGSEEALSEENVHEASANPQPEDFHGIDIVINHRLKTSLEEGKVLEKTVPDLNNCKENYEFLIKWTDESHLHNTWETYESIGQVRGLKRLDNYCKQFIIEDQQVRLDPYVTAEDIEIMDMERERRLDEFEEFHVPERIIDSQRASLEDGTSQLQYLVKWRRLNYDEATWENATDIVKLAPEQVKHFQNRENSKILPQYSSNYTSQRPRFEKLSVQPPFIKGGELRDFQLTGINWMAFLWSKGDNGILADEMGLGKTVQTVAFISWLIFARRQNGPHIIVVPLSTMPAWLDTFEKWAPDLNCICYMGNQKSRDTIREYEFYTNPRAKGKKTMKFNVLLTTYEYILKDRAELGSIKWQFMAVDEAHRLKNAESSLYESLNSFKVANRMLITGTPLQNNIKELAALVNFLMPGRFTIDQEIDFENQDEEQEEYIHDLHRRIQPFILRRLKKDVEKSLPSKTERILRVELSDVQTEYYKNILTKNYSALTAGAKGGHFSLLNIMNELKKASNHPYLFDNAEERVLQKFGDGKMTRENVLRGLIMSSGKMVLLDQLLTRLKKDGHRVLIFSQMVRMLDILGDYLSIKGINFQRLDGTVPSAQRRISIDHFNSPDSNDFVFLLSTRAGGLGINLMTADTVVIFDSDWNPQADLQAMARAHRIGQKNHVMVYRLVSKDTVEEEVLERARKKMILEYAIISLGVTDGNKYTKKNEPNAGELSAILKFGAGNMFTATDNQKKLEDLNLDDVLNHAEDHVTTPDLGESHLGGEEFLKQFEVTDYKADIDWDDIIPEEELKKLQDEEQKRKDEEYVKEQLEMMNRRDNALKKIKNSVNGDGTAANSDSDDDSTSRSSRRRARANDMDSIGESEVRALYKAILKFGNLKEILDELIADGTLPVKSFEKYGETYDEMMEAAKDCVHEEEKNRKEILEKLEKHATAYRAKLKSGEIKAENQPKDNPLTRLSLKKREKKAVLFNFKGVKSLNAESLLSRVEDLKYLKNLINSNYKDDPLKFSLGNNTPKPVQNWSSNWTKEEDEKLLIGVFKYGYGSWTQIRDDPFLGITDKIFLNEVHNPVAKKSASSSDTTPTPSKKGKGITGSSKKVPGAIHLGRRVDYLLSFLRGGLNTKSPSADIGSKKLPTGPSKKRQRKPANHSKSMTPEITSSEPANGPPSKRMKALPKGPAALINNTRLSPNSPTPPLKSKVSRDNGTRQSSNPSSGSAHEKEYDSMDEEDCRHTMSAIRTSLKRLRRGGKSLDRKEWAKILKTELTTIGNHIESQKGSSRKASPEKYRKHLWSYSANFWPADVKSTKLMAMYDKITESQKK

Protein translocase subunit SecA (Escherichia coli (strain K12)), sequence (P10408 whole entry): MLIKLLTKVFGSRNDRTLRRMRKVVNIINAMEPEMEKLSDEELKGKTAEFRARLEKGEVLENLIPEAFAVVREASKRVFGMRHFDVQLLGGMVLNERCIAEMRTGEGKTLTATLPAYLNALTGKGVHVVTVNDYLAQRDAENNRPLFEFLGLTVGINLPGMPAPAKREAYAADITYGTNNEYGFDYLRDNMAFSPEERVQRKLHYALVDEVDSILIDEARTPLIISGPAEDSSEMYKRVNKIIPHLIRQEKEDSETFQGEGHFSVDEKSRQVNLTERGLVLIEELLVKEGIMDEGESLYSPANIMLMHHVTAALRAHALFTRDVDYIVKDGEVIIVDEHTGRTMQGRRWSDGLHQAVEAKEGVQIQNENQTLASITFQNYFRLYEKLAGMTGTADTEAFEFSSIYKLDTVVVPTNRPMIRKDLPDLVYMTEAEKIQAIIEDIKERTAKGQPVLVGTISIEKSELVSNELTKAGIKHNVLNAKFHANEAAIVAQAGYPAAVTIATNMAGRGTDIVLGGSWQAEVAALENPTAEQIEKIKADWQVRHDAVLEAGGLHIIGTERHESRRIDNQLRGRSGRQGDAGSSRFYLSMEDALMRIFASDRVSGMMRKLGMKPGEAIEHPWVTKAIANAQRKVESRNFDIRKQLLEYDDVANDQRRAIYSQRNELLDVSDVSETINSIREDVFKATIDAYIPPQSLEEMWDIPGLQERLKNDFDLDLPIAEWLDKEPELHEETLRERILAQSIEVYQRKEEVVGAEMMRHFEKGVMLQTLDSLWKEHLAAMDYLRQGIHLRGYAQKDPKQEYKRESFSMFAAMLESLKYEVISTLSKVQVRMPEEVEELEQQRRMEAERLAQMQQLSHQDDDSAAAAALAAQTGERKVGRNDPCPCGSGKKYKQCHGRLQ
Sialic acid-binding Ig-like lectin 9 (Homo sapiens), sequence (Q9Y336 whole entry): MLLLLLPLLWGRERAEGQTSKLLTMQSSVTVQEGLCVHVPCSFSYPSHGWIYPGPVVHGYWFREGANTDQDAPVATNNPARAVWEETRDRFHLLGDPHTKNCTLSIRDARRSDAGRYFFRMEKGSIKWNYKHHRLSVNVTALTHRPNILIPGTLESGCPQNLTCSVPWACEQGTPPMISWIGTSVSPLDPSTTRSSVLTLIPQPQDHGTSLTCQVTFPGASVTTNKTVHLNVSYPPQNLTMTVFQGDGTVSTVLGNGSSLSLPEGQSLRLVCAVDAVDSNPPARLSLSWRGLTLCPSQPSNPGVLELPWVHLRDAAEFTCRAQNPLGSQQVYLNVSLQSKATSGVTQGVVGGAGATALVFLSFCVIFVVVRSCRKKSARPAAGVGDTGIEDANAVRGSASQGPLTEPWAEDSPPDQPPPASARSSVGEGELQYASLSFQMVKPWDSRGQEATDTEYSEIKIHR

Structure (SMILES) | Percent Effect [1] [%] | Percent Effect [2] [%] | Percent Effect [3] [%] | Percent Effect [4] [%] | Percent Effect [5] [%] | Percent Effect [6] [%] | Percent Effect [7] [%] | Percent Effect [8] [%] | Percent Effect [9] [%] | Percent Effect [10] [%] | Percent Effect [11] [%]
COc1ccc(NC(=O)NCC(O)c2ccc(F)cc2F)c(OC)c1 (stereo unspecified) | 0.46 | 3.8 | 1.85 | -3.56 | -4.41 | 10.5 | 13.2 | 12.5 | 3.12 | 10.1 | -20.4
Cn1cnc2c1C(COCC1CCOCC1)CN(C1CCOCC1)C2 (stereo unspecified) | -3.42 | 13.3 | 10.9 | 4.02 | -2.76 | 3.96 | 6.96 | -11.2 | 5.32 | 11.5 | -4.46
CN(C)c1cncc(C2CCN(CCO)CC2)n1 | -3.32 | 12.2 | 5.42 | -1.62 | -2.96 | -3.94 | 8.74 | 8.75 | 7.53 | 16.9 | -15.7
Cc1nc(C)n(CC2CCCN2Cc2cc(C)on2)n1 (stereo unspecified) | -7.09 | 5.2 | -68.4 | -5.71 | -2.06 | 3.58 | 12.2 | 19.8 | 0 | 7.06 | -23.5
CC(=O)Nc1ccc(S(=O)(=O)NC(=O)CCC2CCCO2)cc1 (stereo unspecified) | -9.79 | 10.8 | -16.6 | 34.9 | 8.21 | -16.8 | 6.31 | -1.72 | 1.48 | 13.6 | -16.9
CN(Cc1ccco1)C[C@H]1OC[C@@H]2CCN(Cc3cccs3)C[C@@H]21 | 1.17 | -2.67 | 4.12 | 7.42 | -3.28 | -50.7 | -3.59 | -15.4 | -1.04 | -37.5 | -2.22
O=C([C@@H]1C[C@@H]2CCN(CCc3ccccc3)C[C@H]2O1)N1CCCC1 | 1.08 | 8 | 15 | -9.77 | -7.09 | 8.62 | 14.7 | -9.49 | 4.25 | 8.97 | 0.575
O=C(CSc1ccc2c(c1)OCCO2)NS(=O)(=O)C1CCCCC1 | -2.58 | -1.39 | 3.64 | -7.65 | -6.71 | 3.09 | 11.4 | 9.49 | -1.05 | -5.13 | -0.962
Cc1nnc(N2C[C@H](C(=O)NCC3CC3)[C@@H]3CCO[C@@H]3C2)s1 | 0.351 | 0 | 3.72 | 2.6 | -6.02 | -3.23 | 0.696 | 7.74 | 0 | 1.28 | -1.37
CCc1nnc(CN2CCN(C(=O)c3cc4ccccc4[nH]3)CC2)o1 | -3 | -2.6 | 2.79 | 2.32 | 8.91 | -1.47 | 2.83 | -20 | 1.91 | 2.35 | -14.7
Cc1ccc(C2CCCCCN2Cc2cn(C)nc2C)s1 (stereo unspecified) | -9.52 | 18.2 | 0.0483 | -1.66 | 1.48 | -4.52 | 9.92 | -5.04 | 0 | 14.1 | -7.58

Source: ChEMBL document CHEMBL3988442, “University of Dundee, Small-Polar-MMV Screening Library” (2021)
